SW480 rerep = induces DNA re-replication in SW480 colon adenocarcinoma cells. SW480 DNA re-replication, Hoechst DNA content imaging, 48 h. 340,000 compounds, 1.8% hits. Potency, µM (highest dose often 46.1 µM), without a hit: top-dose re-replication activation, most hits filed as activators. AID 624297; also: potency is read from the fitted curve at half-maximal effect; % of control where 0% means no effect; nearly all actives have a fitted effect of over 55% in size
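SW480 cells exposed to compounds for 48 hr at 37 C, 5% CO2, then Hoechst-stained 40 min. Nuclear DNA content imaged by fluorescence scanning (405 nm excitation, 500-530 nm emission); re-replication scored as increased high-intensity nuclei.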
MCF10A rereplic = induces DNA re-replication in MCF 10a normal breast cells; MCF 10A DNA re-replication, Hoechst nuclear intensity, 48 h; Potency, µM (highest dose often 46.1 µM), without a hit: top-dose activity, positive = re-replication, most hits filed as activators; 350,000 compounds, 2.9% hits; AID 624296; also: potency is read from the fitted curve at half-maximal effect; % of control where 0% means no effect; nearly all actives have a fitted effect of over 50% in size
DRD3 antagonist = antagonists of human D3 dopamine receptor; max response, negative = inhibition, %; P35462; D3R cells, DiscoveRx beta-arrestin luminescence, antagonist mode; active compounds read low; 360,000 compounds, 2.5% hits; in the data active = max response below about -50%; inconclusive = no clear call, values can overlap the other calls; also: % is scaled to controls: 0 for no effect and ±100 for the full control effect
Target sequence (P35462 whole entry, looked up): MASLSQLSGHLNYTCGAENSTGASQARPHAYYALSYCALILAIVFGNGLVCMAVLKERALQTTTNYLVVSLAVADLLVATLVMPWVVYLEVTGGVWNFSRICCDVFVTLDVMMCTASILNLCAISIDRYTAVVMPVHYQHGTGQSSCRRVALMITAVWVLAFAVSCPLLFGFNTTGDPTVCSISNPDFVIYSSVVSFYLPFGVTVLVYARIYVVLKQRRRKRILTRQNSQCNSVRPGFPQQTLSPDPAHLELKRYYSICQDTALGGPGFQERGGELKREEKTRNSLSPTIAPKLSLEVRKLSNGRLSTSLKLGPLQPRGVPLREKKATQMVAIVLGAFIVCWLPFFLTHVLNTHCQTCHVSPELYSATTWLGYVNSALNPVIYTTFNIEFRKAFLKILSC
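Cells plated overnight at 1500 cells/well, then exposed to library compounds with dopamine controls for 90 minutes at 37 degrees C. DiscoveRx reagent added for 30–60 minutes at room temperature; luminescence read, quantitative HTS format.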
KB-V1 cytotox = kills drug-selected multidrug resistant KB-V1 cells | Potency, µM (series often up to 46.1 µM), usual class: cytotoxic | 400,000 compounds, 3.4% hits | KB-V1 MDR cells viability, CellTiter-Glo, 72 h; also: potency is read from the fitted curve at half-maximal effect; % is scaled to controls: 0 for no effect and ±100 for the full control effect; nearly all actives have a fitted effect of over 60% in size
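Drug-selected KB-V1 cells, grown in DMEM lacking phenol red with 10% FBS, receive compound titrations; after three days at 37 degrees C, surviving cell ATP is quantified by CellTiter-Glo luminescence and responses normalized and curve-fitted.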
D3 ag = agonists of human D3 dopamine receptor; D3R DiscoveRx beta-arrestin cells, luminescence, 90 min; AID 652048; 410,000 compounds, 0.58% hits; max activation, %; P35462; in the data active = max activation above about 30%; also: 0% is about no effect
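Cells at 1500/well, incubated overnight, then treated with pinned compounds (dopamine as control) for 90 min at 37 degrees C. DiscoveRx reagent added for 30 - 60 minutes at room temperature; luminescence read.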
KB-3-1 tox = kills parental KB-3-1 adenocarcinoma cells; KB-3-1 viability, CellTiter-Glo ATP luminescence, 72 h; Potency, µM (doses to about 46.1 µM), usual class: cytotoxic; 400,000 compounds, 1.4% hits; also: potency is read from the fitted curve at half-maximal effect; % is scaled to controls: 0 for no effect and ±100 for the full control effect; nearly all actives have a fitted effect of over 60% in size
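Viability of parental KB-3-1 cells, measured by CellTiter-Glo luminescence, followed a 72 h incubation at 37 °C with pinned compounds in phenol-red-free DMEM containing 10% FBS.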
* = called active by the depositor; i = inactive; ? = inconclusive; · = no result shown; ! = not confirmed by another sample; [ ] = remark or other dose. In the library only some 8.9% were active in any assay of this set; here they are far more common. Unless noted, calls follow the shape of the dose curve; as a rule, active = well fitted curve in the direction sought with a large enough effect; inconclusive = small, poorly fitted or top-dose-only effect, or another doubt; inactive = no such curve, though single readings can be large; an effect the other way counts as inactive or inconclusive.

SMILES | SW480 rerep | MCF10A rereplic | DRD3 antagonist | KB-V1 cytotox | D3 ag | KB-3-1 tox
CCOc1ccc(CCN2C(=S)N([C@@H](Cc3ccc(O)cc3)CN3CCC[C@@H]3CN3C(=S)NC[C@@H]3CC(C)C)C[C@@H]2Cc2ccc(O)cc2)cc1 | · | · | -80* | i | -20 | ?
CCOC(=O)c1c(C)[nH]c(C)c1S(=O)(=O)N1CCN(c2cccc(C(F)(F)F)c2)CC1 | · | · | · | · | -18 | ·
Cc1cc(C)n(-c2ccc(C(=O)Nc3cccc(S(=O)(=O)N(C)C)c3)cc2)n1 | -11% | 10% | 2 | ? | 14 | ?
CCN1CCN(C(=S)c2ccc(Cl)cc2)CC1 | -7% | 16% | -69* | i | -2 | i
CCc1nn(CC(=O)NCCCOC)c(=O)c2cc3occc3n12 | · | · | · | i | -4 | i
O=S(=O)(c1ccc2nc(Nc3ccc(Br)cc3F)ccc2c1)N1CCCC1 | · | · | · | ? | -8 | i
CC(=NCCc1c(C)[nH]c2ccc(OCc3ccccc3)cc12)C1=C(O)CC(c2ccccc2)CC1=O (stereo unspecified) | 2% | 1% | -10 | ? | -5 | i
FC(F)Sc1ccc(N=C2NN=C(c3ccc4c(c3)OCCO4)CS2)cc1 | 12µM* | ? | 36 | ? | 3 | ?
COc1ccc(CN(C(=O)c2ccc3c(c2)OCCO3)C(C(=O)NC2CCCCC2)c2ccc3ncccc3c2)cc1 (stereo unspecified) | 6% | 13µM* | 16 | i | 3 | i
CCCCC(CC)CNC(=O)Cc1ccc(-n2c(=O)[nH]c3ccccc3c2=O)cc1 (stereo unspecified) | · | · | · | i | 5 | i
COc1ccccc1Nc1nc(-c2sc(NC(=O)C(C)(C)C)nc2C)cs1 | 17%[9.22 µM] | 5% | 16 | i | 1 | 8.2µM*
N#Cc1c(-c2ccccc2Cl)c2c([nH]c1=O)-c1ccccc1OC2 | 18µM* | 4.1µM* | 3 | i | -6 | i
NC(=O)c1[nH]cnc1N | -38% | -1% | 0 | i | 5 | ?
Cc1c(Nc2cc(Cl)c3nonc3c2[N+](=O)[O-])c(=O)n(-c2ccccc2)n1C | -1% | ? | -101* | i | -21 | ?
Cn1nc(-c2ccc(C(=O)Nc3ccc(F)cc3)cc2)c2ccccc2c1=O | 0% | 16% | -10 | ? | 1 | i
O=S(=O)(c1ccc(F)cc1)N1CCN(Cc2cc3c(cc2Br)OCCO3)CC1 | -35% | 5% | -1 | i | -16 | ?
Cn1cnnc1SC1c2cccc3cccc(c23)C1NS(=O)(=O)c1ccc(Cl)cc1 (stereo unspecified) | 3% | -6% | 3 | 12µM* | 15 | i
Cc1ncsc1C(=O)Nc1nc2c(s1)CCCC2 | ? | 5% | 10 | 13µM* | 1 | 16µM*
COc1ccc(-c2noc(-c3ccc(NC4CCCC4)c([N+](=O)[O-])c3)n2)cc1OC | · | · | · | ? | 9 | i
Oc1ccc2c(ccc3[nH]cnc32)c1 | -6% | 0% | -14 | i | -4 | i
Cc1nc(N2CCN(C(=O)c3ccco3)CC2)c2c3c(sc2n1)CCCC3 | -2% | 2% | 16 | 21µM* | 7 | i
CCN(c1ccccc1)S(=O)(=O)c1ccc(Cl)c(NC(=O)CN(C)C2CCN(C)CC2)c1 | ? | ? | -22 | i | -8 | ?
COc1cccc(CNC(=O)c2ccc3c(c2)nc2n3CCC(C)C2)c1 (stereo unspecified) | · | · | · | · | -18 | ·
CC(C)(C)NC(=O)CON=C1c2ccccc2-c2ccccc21 | 4% | ? | 2 | 16µM* | 9 | i
COc1cc(OC)c(OC)cc1/C=C1\CCC/C(=C\c2cc(OC)c(OC)cc2OC)C1=O | ? | 16µM* | 27 | ? | 17 | ?
SMILES | SW480 rerep | MCF10A rereplic | DRD3 antagonist | KB-V1 cytotox | D3 ag | KB-3-1 tox
Cc1ccc(C(=O)N/C(=C\c2ccc(-c3cccc([N+](=O)[O-])c3)o2)C(=O)NCCCN(C)C)cc1 | 0% | 1% | 34 | i | 7 | ?
CCCCCc1c(C)nc(N2CCc3ccccc32)[nH]c1=O | ? | -4% | 12 | 3.3µM* | 7 | ?
COc1ccc(N2C3=C(CC4=C2CC(C)(C)CC4=O)C(=O)CC(C)(C)C3)cc1 | 17% | -1% | -12 | i | -18 | ?
COc1cc(/C=C2/NC(=O)N(Cc3ccccc3F)C2=O)cc(OC)c1OC | -11% | 4% | 6 | 0.18µM* | 14 | i
CCC1([N+](=O)[O-])COC(C=Cc2ccccc2)OC1 (stereo unspecified) | -3% | -11% | -13 | i | -16 | i
O=C(O)c1ccc(N/N=C/c2ccc(-c3ccccc3Cl)o2)cc1 | 16µM* | ? | -6 | i | 16 | i
CCCc1ccc(OC(=O)CSc2nnc(-c3cccs3)o2)cc1 | · | · | · | i | 9 | i
O=C(Nc1ccc(-n2cccn2)cc1)C1CCCCN1Cc1cccc2c1OCO2 (stereo unspecified) | ? | 3.7µM* | -23 | ? | -10 | 4.1µM*
Cc1ccc(-n2nnnc2CNC(=O)c2ccc([N+](=O)[O-])o2)cc1C | 13µM* | ? | -15 | i | -19 | 15µM*
CCc1nc2ccccc2c(C(=O)OCC(=O)Nc2cccc(S(=O)(=O)NC3=NCCCCC3)c2)c1C | ? | ? | 92 | i | 45* | ?
Cc1c(N=N/C(C(=O)Nc2ccccc2)=C(/O)c2ccccc2)c(=O)n(-c2ccccc2)n1C | 6.5µM* | -18% | -21 | i | -8 | i
CCNc1ccccc(C(=O)/C=C/c2ccc3c(c2)OCO3)c1=O | -14% | ? | 1 | i | 6 | i
Cc1ccccc1NC(=O)CCc1c(C)nc2c(c1C)c(=O)n(C)c(=O)n2C | · | · | · | i | -5 | i

Compound activity deposited in PubChem by National Center for Advancing Translational Sciences (NCATS).
